Screens as filed in PubChem BioAssay.
A selection: hits, their analogues and other compounds. The true share with any hit is near 10%.
MCF10A rereplic – inducers of DNA re-replication in MCF 10A breast cells; Potency, µM (highest dose often 46.1 µM), inactives show top-dose activity, positive = re-replication, actives largely listed as activators; MCF 10A DNA re-replication, Hoechst nuclear intensity, 48 h; hit rate 2.9% among 350,000; AID 624296; further: % of control where 0% means no effect; nearly all actives have a fitted effect of over 50% in size
RORg inh – ROR gamma (mouse) transcription inhibition; P51450; Drosophila S2 Gal4-RORgamma UAS-luciferase reporter, 20 h; Potency, µM (titrated, usually from 53.6 µM), without a hit: at the highest dose activity change, negative = inhibition, usual class: inhibitors; hit rate 5.4% among 310,000; further: on the % scale 0 is the no-effect control and ±100 the full control effect; nearly all actives have a fitted effect of over 60% in size
Target sequence (P51450 whole entry, looked up, the tested form may be a part): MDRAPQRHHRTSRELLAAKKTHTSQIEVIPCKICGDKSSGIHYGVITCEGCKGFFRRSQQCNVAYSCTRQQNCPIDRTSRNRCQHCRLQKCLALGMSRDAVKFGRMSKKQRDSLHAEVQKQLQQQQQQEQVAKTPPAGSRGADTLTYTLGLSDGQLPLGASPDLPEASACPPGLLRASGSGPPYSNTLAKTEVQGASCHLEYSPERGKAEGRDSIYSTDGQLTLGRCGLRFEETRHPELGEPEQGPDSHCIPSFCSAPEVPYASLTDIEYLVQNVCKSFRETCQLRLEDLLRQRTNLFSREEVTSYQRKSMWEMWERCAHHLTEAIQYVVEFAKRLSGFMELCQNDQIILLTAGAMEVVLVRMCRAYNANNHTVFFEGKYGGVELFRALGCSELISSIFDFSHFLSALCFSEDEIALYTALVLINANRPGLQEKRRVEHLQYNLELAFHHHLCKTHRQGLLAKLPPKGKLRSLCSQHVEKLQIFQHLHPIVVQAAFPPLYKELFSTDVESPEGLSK
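Stably transfected Drosophila Schneider cells are the test system, with ROR gamma fused to Gal4 and luciferase under UAS control; luminescence is read after 20 hr of 700 uM copper sulfate induction at ambient temperature.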
ELG1 DNA repair – ELG1-dependent DNA repair inhibition; HEK293T ELG1-luciferase reporter, luminescence, 16 h; DNA damage induced by 5-fluorouridine; Potency, µM (titrated, usually from 46.1 µM), inactives show at the top dose activity change, negative = inhibition, actives largely listed as inhibitors; hit rate 2.3% among 330,000; AID 504467; further: on the % scale 0 is the no-effect control and ±100 the full control effect; nearly all actives have a fitted effect of over 55% in size
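Quantitative HTS, concentration-response format. 2,000 cells/well co-treated with 5-fluorouridine and compound, 16 hr in 5% CO2 at 37 °C; ONE-Glo luminescence read after 30 min.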
SW480 rerep – induces DNA re-replication in SW480 colon adenocarcinoma cells. SW480 DNA re-replication, Hoechst DNA content imaging, 48 h. Potency, µM (top dose mostly 46.1 µM), inactives show top-dose re-replication activation, actives largely listed as activators. hit rate 1.8% among 340,000. AID 624297; further: % of control where 0% means no effect; nearly all actives have a fitted effect of over 55% in size
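First, 250 cells per well were seeded. Next, compound or vehicle (23 nL) was pinned in, plates sat 48 hr at 37 C. Finally Hoechst was added for 40 min before fluorescence scanning.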
VP16 counter – Gal4-VP16 reporter inhibition counter-screen; Drosophila S2 Gal4-VP16 UAS-luciferase, luminescence, 20 h; Potency, µM (highest dose often 53.6 µM), for inactives: at the highest dose activity, negative = inhibition, most hits filed as inhibitors; hit rate 3.5% among 310,000;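 further: Gal4-VP16 expression switched on by copper sulfate through the metallothionein promoter; on the % scale 0 is the no-effect control and ±100 the full control effect; nearly all actives have a fitted effect of over 50% in size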
* = called active by the depositor; [ ] = remark or other dose. The call rests on the fitted dose curve; in most records, active means well fitted curve in the direction sought with a large enough effect; inconclusive means small, poorly fitted or top-dose-only effect, or another doubt; inactive means no such curve, though single readings can be large; an effect the other way counts as inactive or inconclusive. Potency means the concentration at half of the fitted maximal effect.

Results for CCN(CC)c1ccc(/C=C(\C#N)C(=O)c2ccc(Br)cc2)cc1 ?
MCF10A rereplic: 13µM*; RORg inh: inconclusive; ELG1 DNA repair: -19.4%; SW480 rerep: inconclusive; VP16 counter: inconclusive

How did CC(C)(C)c1ccc(-n2ncc3c2CCCC3NC(=O)c2ccncc2)cc1 (centres undefined) do in these assays?
MCF10A rereplic: 17.0%; SW480 rerep: 2.0%

How did CCN(CC)S(=O)(=O)c1cccc(C(=O)Nc2cc(C)on2)c1 do in these assays?
MCF10A rereplic: 1.8%; RORg inh: 29.5%; ELG1 DNA repair: -27.7%; SW480 rerep: -15.9%; VP16 counter: -0.9%

What do the screens show for `S=C1NCN(C2CCCCC2)CN1Cc1ccccc1`?
MCF10A rereplic: -4.8%; RORg inh: 1.78µM*; ELG1 DNA repair: 1.7%; SW480 rerep: 4.2%; VP16 counter: 3.55µM*

Results for COc1ccccc1CNS(=O)(=O)c1cc(C(=O)N(C)Cc2cccnc2)c(Cl)cc1Cl ?
MCF10A rereplic: 4.1%; SW480 rerep: 11.9%

How did Cc1ccc(-c2nc(Nc3cccc(O)c3)c3ccccc3n2)cc1 do in these assays?
MCF10A rereplic: inconclusive; RORg inh: 0.1%; ELG1 DNA repair: 20.6µM*; SW480 rerep: -7.7%; VP16 counter: -12.2%

How did COc1cccc(NC(=S)NC(=O)c2cncc(Br)c2)c1 do in these assays?
MCF10A rereplic: 15.8%; SW480 rerep: 18.4µM*

How did COc1cc(NC(=O)c2ccc(C)cc2C)ccc1NC(=O)c1cc2ccccc2o1 do in these assays?
MCF10A rereplic: 9.2µM*; RORg inh: 1.58µM*; ELG1 DNA repair: 5.6%; SW480 rerep: inconclusive; VP16 counter: inconclusive

Results for Cc1ccc2c(c1)C(=C(C#N)C#N)CCN2 ?
MCF10A rereplic: 11.2%; SW480 rerep: 8.9%

How did CCc1ccc(CNC(=O)CCS(=O)(=O)Cc2ccccc2F)cc1 do in these assays?
MCF10A rereplic: -5.3%; RORg inh: -0.5%; ELG1 DNA repair: 8.2%; SW480 rerep: -3.8%; VP16 counter: -2.9%

How did COc1cc2c(cc1OC)C(C)N(C(=O)Nc1ccc(F)cc1)CC2 (centres undefined) do in these assays?
MCF10A rereplic: inconclusive; RORg inh: 17.1%; ELG1 DNA repair: inconclusive; SW480 rerep: inconclusive; VP16 counter: 6.0%

What do the screens show for `O=C1C(=O)N(CCN2CCOCC2)C(c2ccccc2F)/C1=C(\O)c1ccc(S(=O)(=O)N2CCOCC2)cc1` (centres undefined)?
MCF10A rereplic: -2.6%; RORg inh: -4.0%; ELG1 DNA repair: 2.8%; SW480 rerep: -11.1%; VP16 counter: -11.0%

What do the screens show for `COc1ccc(NC(=S)N/N=C/c2ccc(F)cc2)cc1OC`?
MCF10A rereplic: -46.5%; RORg inh: 0.631µM*; ELG1 DNA repair: 14.4%; SW480 rerep: inconclusive; VP16 counter: 2.51µM*

What do the screens show for `CCOC(=O)Nc1nc(-c2ccccc2)c(C(=O)c2ccccc2)s1`?
MCF10A rereplic: 1.16µM*; RORg inh: 12.6µM*; ELG1 DNA repair: inconclusive; SW480 rerep: 0.92µM*; VP16 counter: -22.4%

How did Cc1sc(NC(=O)c2ccco2)c(C(c2ccncc2)N2CCOCC2)c1C (centres undefined) do in these assays?
MCF10A rereplic: 7.5%; RORg inh: 15.6%; ELG1 DNA repair: 14.2%; SW480 rerep: 10.3%; VP16 counter: 2.7%

How did O=C1CN(CC(=O)Nc2ccc(SC(F)F)cc2)CCN1 do in these assays?
MCF10A rereplic: -29.4%; RORg inh: 20.4%; ELG1 DNA repair: 11.3%; SW480 rerep: -2.1%; VP16 counter: 3.0%

Results for CCOC(=O)c1[nH]c(C)c(C(=O)Nc2ccccc2C)c1C ?
MCF10A rereplic: 3.66µM*; RORg inh: 1.6%; ELG1 DNA repair: inconclusive; SW480 rerep: inconclusive; VP16 counter: 2.9%

How did COc1cccc(N2CCN(Cc3nc4scc(-c5ccccc5)c4c(=O)[nH]3)CC2)c1 do in these assays?
MCF10A rereplic: 10.3µM*; RORg inh: -32.1%; ELG1 DNA repair: inconclusive; SW480 rerep: inconclusive; VP16 counter: inconclusive

What do the screens show for `Cc1c(Cl)cccc1NC(=S)NCCC(c1ccccc1)c1ccccc1`?
MCF10A rereplic: inconclusive; RORg inh: 0.631µM*; ELG1 DNA repair: inconclusive; SW480 rerep: inconclusive; VP16 counter: 1.26µM*

Results for N=c1c(C(=O)NCCc2ccccc2)cc2c(=O)n3ccccc3nc2n1CC1CCCO1 (centres undefined) ?
MCF10A rereplic: 18.4µM*; RORg inh: 33.0%; ELG1 DNA repair: inconclusive; SW480 rerep: 2.59µM*; VP16 counter: -1.2%

Results for CC1Cc2nc(SCC(=O)N3CCN(c4ccccc4)CC3)n(CCc3ccccc3)c(=O)c2S1 (centres undefined) ?
MCF10A rereplic: 5.8%; RORg inh: 4.7%; ELG1 DNA repair: 14.6µM*; SW480 rerep: -2.8%; VP16 counter: -1.5%

Results for CCC(C)Cn1c(C)nc2ccccc21 (centres undefined) ?
MCF10A rereplic: -5.1%; RORg inh: 12.6µM*; ELG1 DNA repair: 9.2µM*; SW480 rerep: -3.4%; VP16 counter: 12.6µM*

What do the screens show for `O=C1C=C(Nc2ccccc2O)c2ccccc2C1=O`?
MCF10A rereplic: inconclusive; RORg inh: inconclusive; ELG1 DNA repair: inconclusive; SW480 rerep: 6.51µM*; VP16 counter: 10µM*

What do the screens show for `C=C(C)C(=O)C1CCCCC1`?
RORg inh: -0.2%; VP16 counter: -1.4%

How did O=c1c(-c2cc(F)cc(F)c2)nc2cnc(N3CCNCC3)nc2n1Cc1cccs1 do in these assays?
RORg inh: 2.82µM*; VP16 counter: inconclusive

Results for Cc1cc(C(=O)Nc2ccccn2)no1 ?
MCF10A rereplic: 6.0%; RORg inh: 7.1%[0.365 µM]; ELG1 DNA repair: inconclusive; SW480 rerep: -6.2%

How did Cn1nc(Oc2ncc(C(F)(F)F)cc2Cl)cc1C(F)(F)F do in these assays?
MCF10A rereplic: 0.3%; RORg inh: 1.4%; ELG1 DNA repair: 18.0%; SW480 rerep: 2.0%; VP16 counter: 9.9%

What do the screens show for `CCN1C[C@@H]2[C@@H]3C(=O)N(C)C(=O)[C@@H]3[C@](C)(C1=O)N2C(=O)c1ccc(F)cc1`?
MCF10A rereplic: 6.7%; SW480 rerep: -12.2%
